Results as given in PubChem BioAssay AID1159580 (chemical genetic matrix, 2015).
About 2,000 (36%) of roughly 5,500 compounds were called active. Another 18% or so got no clear call; they are omitted. Cut-off read from the data, not from the text of the source: active = normalized growth mostly below about 0.91 (no sharp cut-off); inconclusive = no clear call, values can overlap the other calls; inactive = mostly above about 0.92. Some of the results follow.

Assay: chemical genetic growth profiling, strain panel (AID 1159580);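 note: tested at 20 µM; growth read once vehicle control cultures reached saturation at 30 °C; 1 = growth at the plate median or of vehicle wells; lower values mean less growth of the strain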
Conditions: S. cerevisiae deletion strains, growth OD

Measured: normalized growth

O=C(O)c1ccccc1Nc1cccc(OCc2ccc3ccccc3n2)c1
inactive: locus YAL013W, strain DEP1, stronger effect = lower value 0.996 | locus YAL040C, strain CLN3, stronger effect = lower value 0.932 | locus YCL061C, strain MRC1 (second series), stronger effect = lower value 0.997 | locus YDR150W, strain NUM1, stronger effect = lower value 1 | locus YDR363W, strain ESC2, stronger effect = lower value 1 | locus YER002W, strain NOP16, stronger effect = lower value 1.01 | locus YGR078C, strain PAC10, stronger effect = lower value 0.967 | locus YHR030C, strain SLT2, stronger effect = lower value 1.03 | locus YHR079C, strain IRE1, stronger effect = lower value 1.03 | locus YJL095W, strain BCK1, stronger effect = lower value 1.05 | locus YJR066W, strain TOR1, stronger effect = lower value 0.968 | locus YJR075W, strain HOC1, stronger effect = lower value 1.01 | locus YLR113W, strain HOG1, stronger effect = lower value 1.01 | locus YMR263W, strain SAP30, stronger effect = lower value 0.999 | locus YMR307W, strain GAS1, stronger effect = lower value 1.04 | locus YNL128W, strain TEP1, stronger effect = lower value 0.957 | locus YNL153C, strain GIM3, stronger effect = lower value 1.04 | locus YNL175C, strain NOP13, stronger effect = lower value 0.94 | locus YNL183C, strain NPR1, stronger effect = lower value 0.981 | locus YNL197C, strain WHI3, stronger effect = lower value 0.934 | locus YNL224C, strain SQS1, stronger effect = lower value 0.95 | locus YNL322C, strain KRE1, stronger effect = lower value 1.02 | locus YOR083W, strain WHI5 (second series), stronger effect = lower value 0.959 | locus YOR231W, strain MKK1, stronger effect = lower value 1.02 | locus YPL241C, strain CIN2, stronger effect = lower value 0.989 | locus YPL256C, strain CLN2, stronger effect = lower value 1.02
